# About 83,000 compounds went through this panel and 20% of them were active in at least one assay; those are over-represented in the sample as a whole.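 Step 1: grow cells in 96-well plates. Step 2: add test compound at a single concentration. Step 3: incubate 48 h. Step 4: record percent growth.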 Unmarked numbers belong to inactive results. Active and inactive are the calls of the source. The calls were made as follows: active = growth percent below 10; inactive = the rest.
# What was measured:
# Assay in all cases: NCI-60 one-dose screen, 48 h (100 = growth as untreated, 0 = no growth, -100 = all killed)
# Conditions in all cases: 10 µM unless noted
# T-47D breast = tested on: T-47D breast
# BT-549 breast = tested on: BT-549 breast
# MDA-MB-435 melanoma = tested on: MDA-MB-435 melanoma
# SW-620 colon = tested on: SW-620 colon
# MCF7 breast = tested on: MCF7 breast
# HCT-116 colon = tested on: HCT-116 colon
# HCC-2998 colon = tested on: HCC-2998 colon
# KM12 colon = tested on: KM12 colon
Compound,growth (T-47D breast),growth (BT-549 breast),growth (MDA-MB-435 melanoma),growth (SW-620 colon),growth (MCF7 breast),growth (HCT-116 colon),growth (HCC-2998 colon),growth (KM12 colon)
COc1ccc(-c2cc(-c3cc(OC)c(OC)c(OC)c3)nc(N3CCOCC3)c2C#N)cc1,46.7%,128%,74.5%,67.3%,74.4%,72.1%,35%,71.9%
C(=N/Nc1ncnc2nc[nH]c12)/c1ccccn1,30.2%,54.7%,39.5%,36.8%,22.9%,28.1%,28.2%,36.3%
CC([C@H]1CCC2C3CCC4C(=O)C(NC=O)=CC[C@]4(C)C3CC[C@@]21C)N(C)C (stereo partly drawn),-12.7% (active),49.5%,-26% (active),-48.5% (active),17.3%,-7.83% (active),19%,17.8%
CCN1C(=O)N(CC)C2Nn3c(s/c(=C4\C(=O)Nc5ccccc54)c3=O)=NC21 (stereo not drawn),45.8%,65.3%,-51% (active),27.6%,29.1%,31.8%,88%,33%
O=c1c2cc(F)ccc2sc2c(N3CCNCC3)nc3ccccc3c12,27.9%,90.8%,-87.1% (active),-87.1% (active),-74.1% (active),-46.3% (active),-92.1% (active),-82.4% (active)
CN(C)CCNc1nc2ccccc2c2c(=O)c3cc(F)ccc3sc12,66.1%,64.4%,1.18% (active),-48% (active),34.3%,-11.2% (active),-64.5% (active),8.53% (active)
Cn1cc(-c2ccc3cc(-c4ccc(CC(=O)Nc5cc(C(C)(C)C)nn5C)cc4)cnc3c2)cn1,-0.815% (active),-8.22% (active),5.58% (active),20.1%,13.4%,11.5%,32.9%,-33.3% (active)
CCCCOc1ccc(/C=N/NC(N)=S)cc1,23.8%,73.6%,85.5%,73.3%,61.7%,67.8%,79.7%,69.2%
COc1ccc(/C=C(/C#N)n2nnc3cccc(F)c32)cc1,9.54% (active),20.3%,-56.4% (active),11.9%,17.1%,10.1%,36%,5.54% (active)
NCCOc1ncccc1/C=C1\C2C=CC=CC2C2C=CC(F)=CC12 (stereo not drawn),33.1%,84.7%,63.4%,13.3%,11.8%,22.2%,4.37% (active),29%
O=C(CCCCCCSc1nc(-c2ccccc2)cc(-c2ccccc2)n1)NO,-11.1% (active),30.9%,17.3%,8.47% (active),16.1%,11.6%,63.4%,50.7%
c1ccc(Cc2nn3cc(-c4ccccc4)nc3s2)cc1,87.6%,102%,114%,109%,87.2%,78.9%,103%,96.5%
C=C(C)C1CCC2(C)OC2C1 (stereo not drawn),117%,99.3%,98.2%,110%,105%,109%,114%,115%
c1ccc(CO[C@H]2CO[C@H]3[C@@H]2OC[C@@H]3Oc2ccc(Nc3ncnc4ccsc34)cc2)cc1,38.9%,68.9%,83.9%,87.6%,64.9%,68.9%,104%,86.2%
CC1CN(C2CCCCC2)C(=S)N(c2ccccc2)C1=O (stereo not drawn),103%,108%,105%,103%,96.1%,101%,100%,97.3%
CN1CCN(c2ccc(-c3ccc4ncc(C#N)c(Nc5ccc(F)c(Cl)c5)c4c3)cn2)CC1,60.8%,60.3%,81.6%,53.4%,66.9%,32.8%,68.9%,80.7%
CCc1ccc(Oc2c(-c3ccc(OCCc4cccc(C(F)(F)F)c4)cc3O)n[nH]c2C(F)(F)F)cc1,6.59% (active),86.5%,27.1%,14.7%,27.8%,0% (active),89.4%,46.4%
Fc1cc(-c2nnc3n2NC(=Nc2ccc(Cl)cc2)CS3)c(Cl)cc1Cl,79.2%,94.7%,64.2%,95.7%,86.9%,91.3%,75.3%,60.5%
C#Cc1cccc(NC(=O)Nc2ccccc2NC(=O)CCl)c1,1.49% [8.25 µM] (active),-27% [8.25 µM] (active),-68.7% [8.25 µM] (active),-5.75% [8.25 µM] (active),0.96% [8.25 µM] (active),0.401% [8.25 µM] (active),-29.4% [8.25 µM] (active),-37.6% [8.25 µM] (active)
Cc1nc(/N=C(\N)NC(=O)Nc2ccccc2Cl)sc1C,34.7%,69.3%,-25.6% (active),36.3%,23.6%,28.5%,33.4%,40.3%
COc1ccc(CNC(=O)C(=O)[C@H](Cc2ccccc2)NC(=O)c2[nH]c3ccccc3c(=O)c2C)cc1,101%,115%,100%,97.3%,94.3%,101%,110%,101%
CCCCOc1nc2c(C)cccc2cc1-c1cc(-c2ccc(Cl)cc2)nc(-c2ccc(Cl)cc2)c1,99%,101%,102%,98.4%,96.9%,99.5%,108%,97.7%
CCCCN(C)N=Nc1ccc(C(N)=O)cc1,113%,112%,84.5%,104%,94%,107%,101%,107%
C/C=C(\C)C(=O)N[C@H]1[C@@H](OC(C)=O)C[C@]2(C)C3CC[C@@]4(C)C(CC[C@@H]4C(C)N(C)C)C3CCC2[C@H]1O (stereo partly drawn),60.6%,63.4%,1.82% (active),63.9%,61.9%,30.7%,69.2%,45.6%
COc1cc(C(=O)c2cc(C)c3[nH]c4ccc(O)cc4c3c2C)cc(OC)c1OC,38.5%,-1.57% (active),-6.06% (active),31.2%,11%,-5.93% (active),20.6%,4.49% (active)
CNCCCC12CCC(c3ccccc31)c1ccccc12,89%,78.3%,78.9%,98.2%,87.3%,69.1%,50.5%,94.1%
